IP6K1 inhibitor: Primary qHTS assay for small molecule inhibitors of Inositol hexaphosphate kinase 1 (IP6K1); Inositol hexakisphosphate kinase 1 (Homo sapiens), Q92551; IP6K1 kinase, ADP-Glo luminescence, 2 h; active compounds read low; activity change, % (series mostly up to about 58 µM); 0.81% of 140,000 active; in the data active = activity change below about -25%; also: % is scaled to controls: 0 for no effect and ±100 for the full control effect
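ADP-Glo luminescence measures ADP made by human IP6K1 during a 2 h RT reaction with ATP/IP6 (mix at 1.3 mM/130 uM); top library doses 57.5 and 19.1 uM final.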
KDM5B inh: Primary screen for KDM5B Histone Demethylases FDH-coupled qHTS; KDM5B demethylase, FDH-coupled NADH fluorescence (FDH is formaldehyde dehydrogenase); Potency, µM (series often up to 57.7 µM), hits mostly inhibitors; 2.6% of 220,000 active; AID 1347165, 2019; active = well fitted inhibition curve with a large enough effect; inconclusive = small, poorly fitted or top-dose-only effect; inactive = no such curve, though single readings can be large or run the other way; also: potency is read from the fitted curve at half-maximal effect; 0% is about no effect; nearly all actives have a fitted effect of over 70% in size
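qHTS format, multiple compound concentrations. Buffer 50 mM HEPES pH 7.5/0.01% Tween-20; 200 nM KDM5BΔAP final; 10 min compound preincubation; substrate-mix levels 12.5 µM peptide, 25 µM α-KG, 0.25 mM NAD⁺; 30 min RT; ΔRFU.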
The depositor's hits bear a star; i = inactive; ? = inconclusive; · = not tested or not shown; + = active, no number; ! = not confirmed by another sample. In the library only some 2.8% were active in any assay of this set; here they are far more common.

SMILES	IP6K1 inhibitor	KDM5B inh
c1ccc(Oc2ccccc2-c2cc3c(cn2)CN(Cc2ccncc2)CCN3)cc1	-18	?
O=C(c1ccncc1)N1CCCN(c2ccnc3ccnn23)CC1	-24	·
O=C(NCc1cccc(F)c1)N1CCc2nc3cc(-c4ccccc4)[nH]n3c(=O)c2C1	12	13µM*
O=C(Cc1ccccc1)Nc1ccc(N2CCOCC2)c(Br)c1	·	i
Cc1ccc(NC(=O)CCc2ccnc(N3CCCC3)c2)c(C)c1	-12	32µM*
O=C(Nc1ccc(Cl)c(Cl)c1)c1cc2n(n1)CC(c1ccc(Cl)cc1)OC2 (stereo not drawn)	2	28µM*
c1cncc(-c2ccnc3nc(C4CCC4)nn23)c1	4	?
COc1ccc(CCNC(=O)c2csc(NC3CC3)n2)cc1OC	·	i
COc1ccccc1CNC(=O)c1ccc2nc(Cc3ccccc3F)oc2c1	·	i
CCNC(=O)NC(=O)CN1CCN(c2oc(C3CC3)nc2C#N)CC1	·	i
Cc1noc(C)c1-c1cc2c(cc(C)n2C)c(N2CCN(c3ccccn3)CC2)n1	-11	32µM*
COc1ccc(NC(=O)c2cc3c(=O)[nH]c(C)cn3n2)cc1OC	0	i
CCNC(=O)C(C)Sc1nc(NCC)c2ccccc2n1 (stereo not drawn)	·	i
O=C(Cn1ccc2ccccc21)NCc1ccccc1Cl	·	i
CC(C)(C)CC(=O)N[C@@H]1C=C(C(=O)NCC(N)=O)C[C@@H](O)[C@@H]1O	1	i
Cc1ccc(C)n1-c1nnc(N2CCCC(C(=O)Nc3ccc(C(C)C)cc3)C2)s1 (stereo not drawn)	22	?
CCn1ncc(NC(=O)Cn2ncc3cc(-c4cccc(C#N)c4)ccc32)n1	-9	?
COCCNC(=O)c1ccc2c(c1)N(C)C(CC(=O)Nc1cccnc1)CO2 (stereo not drawn)	-4	?
CN(Cc1ccccc1)C(=O)C[C@@H]1O[C@H](CNC(=O)C2CC2)[C@@H](O)[C@H]1O	-9	i
COc1ccc(CCNC(=O)c2c(C)noc2-c2ccccc2OC)cc1OC	-10	i
COc1ccc(N2CC(C(=O)NCc3ccc4c(c3)OCO4)NC2=O)cc1 (stereo not drawn)	10	i
O=C(Cc1ccccc1)N1CCC2(CC1)CN(c1ncccn1)CC2CO (stereo not drawn)	19	22µM*
COCCN(CCCc1ccccc1)CC(=O)N(C)C	·	i
Cc1cccc(N2CCN(C(=O)C3CCCN(S(C)(=O)=O)CCC(=O)NCC3)CC2)c1 (stereo not drawn)	2	i
CN(C)C[C@@H]1CN(c2ncccn2)C[C@H]1NS(=O)(=O)c1cc(F)ccc1F	2	?
SMILES	IP6K1 inhibitor	KDM5B inh
O=C(C1CCN(Cc2ccccc2-c2ccccc2F)CC1)N1CCCC1	-7	·
COc1ccc2nc(C)cc(Nc3ccc(Cl)cc3)c2c1	·	i
O=C(O)CCC(=O)N1Cc2ccccc2CC2(CCCCN2CCc2ccccc2)C1 (stereo not drawn)	-12	+
COc1nccnc1NC1CCN(C(=O)c2cnccn2)CC1	1	?
CCOc1ccc(C(=O)NC(C)C(=O)N2CCN(c3ccccn3)CC2)cc1 (stereo not drawn)	2	?
CC1(C)CNC(=O)c2nc(CC3CCCCN3C3CCCC3)[nH]c2C1 (stereo not drawn)	14	i
Cn1c(CNC(=O)c2cc[nH]c2C2CCCNC2)nc2ccccc21 (stereo not drawn)	1	32µM*
O=c1c2nc(OCc3ccccc3)ccc2ncn1Cc1ccccn1	-3	i
CCc1cc2c(cc3c(=O)n(CC(=O)N4CCN(c5cccc(C)c5C)CC4)nc(CC)n32)s1	-11	i
COC(=O)C1CN(Cc2cn(Cc3ccc(C)cc3)nn2)CCS(=O)(=O)N1Cc1ccc(Cl)cc1 (stereo not drawn)	·	i
COc1ccc(NC(=O)c2cc3n(n2)CC(c2ccc(Cl)cc2)OC3)cc1OC (stereo not drawn)	55	?
COc1ccc(CCC(=O)NCc2nnc3c(-c4nc(C5CC5)no4)cccn23)cc1	1	i
O=C(NCc1cccc(C(F)(F)F)c1)c1ccc2nccn2c1	-12	35µM*
CCN(CC)CCNCc1cccs1	·	i
CCOc1ccc(N2CC(NC(=O)C(C)(C)C)CC2=O)cc1 (stereo not drawn)	·	i
CC(=O)Nc1cccc(-c2cc3c(cn2)CN(Cc2ccccc2)CCN3)c1	-9	i
COCCNc1ccc(-c2noc([C@@H]3CCCN3Cc3ccncc3)n2)cn1	10	28µM*
CN1CCN(c2ccc(-c3noc([C@@H]4CCCN4Cc4ccccc4)n3)cn2)CC1	-3	?
CNC(=O)[C@@H]1CN(C(=O)c2ccsc2)C[C@H]1c1nc(C)no1	12	i
O=C(NCC1Cn2cccc2CN1Cc1ccccc1)c1ccoc1 (stereo not drawn)	-12	28µM*
O=C(NC1CCCN(c2cc(-c3ccc(Cl)cc3)[nH]n2)C1)c1ccccn1 (stereo not drawn)	0	i
CCCN(C(=O)c1ccc(OC(F)(F)F)cc1)c1c(N)n(Cc2ccccc2)c(=O)[nH]c1=O	·	i
CC(C)OC(C)C(=O)N1CCc2onc(-c3ccc(C(F)(F)F)cc3)c2C1 (stereo not drawn)	8	i
Cc1ccc(-c2cc3c(=O)n(CCNC(=O)c4ccc(N(C)C)cc4)ccn3n2)cc1C	-10	28µM*
CCCCn1c(N)c(N(Cc2ccco2)C(=O)c2cccnc2OCC)c(=O)[nH]c1=O	·	i
SMILES	IP6K1 inhibitor	KDM5B inh
O=C(C1CCCN1C(=O)Nc1ccccc1)N1CCC(N2Cc3cccn3C2=O)CC1 (stereo not drawn)	10	·
Cc1ccccc1-c1nc(CSCC(=O)NCc2cccs2)c(C)o1	·	i
CCCc1noc(-c2cccn3c(CNC(=O)c4cc(C)ccc4C)nnc23)n1	3	28µM*
O=c1c2nc(-c3ccsc3)ccc2ncn1-c1ccc(F)cc1F	-4	35µM*
CN1CCCCCCN(S(=O)(=O)c2ccccc2)CCC1=O	3	i
COc1cccc(CN2CC[C@H]3C(=O)NCCCCCCN(Cc4ccncc4)[C@@H]3C2)n1	11	20µM*
COc1ccc2[nH]c3c(c2c1)CCNC31CCN(Cc2ccc(C)o2)CC1	-4	20µM*
Cc1nn2c(c1-c1ccccc1Oc1ccccc1)N(Cc1cccc(C(=O)O)c1)CCC2	6	?
Cc1ccc(NS(=O)(=O)c2ccc(N/N=C3/CCSC3)c([N+](=O)[O-])c2)c(C)c1	·	i
O=C(Cc1cccc2ccccc12)NCCc1cccnc1	·	i
COc1cc(CNC(=O)c2c(C)noc2-c2cc(OC)c(OC)c(OC)c2)cc(OC)c1	-10	28µM*
COc1ccc(OC)c(CN2CCNc3cnc(OCc4cccnc4)cc3C2)c1	-6	40µM*
CS(=O)(=O)CC[C@H](NC(=O)C1=C[C@@H](NC(=O)CCN)[C@@H](O)[C@H](O)C1)C(N)=O	16	40µM*
CCOc1cc(C)c(C(C)C)cc1S(=O)(=O)n1ccnc1C(C)C	·	i
Cn1ncc2c(C(=O)NCc3ccc(F)c(F)c3)cc(C(C)(C)C)nc21	3	·
COC(=O)c1c(NC(C)=O)c2cc(NC3CCCCC3)cnc2n1CC1CCCO1 (stereo not drawn)	6	?
COc1ccc(Cl)cc1C(=O)N1CCc2nc3cc(-c4ccccc4)[nH]n3c(=O)c2C1	0	25µM*
COc1ccccc1-c1nc2cnccn2c1NCCC(=O)Nc1ccc2c(c1)OCO2	1	28µM*

Assay outcomes: PubChem BioAssay, National Center for Advancing Translational Sciences (NCATS)
